Results on 8 compounds are retold here after PubChem BioAssay (NCATS).

Assay [1] can be described thus: AP1 Signaling Pathway (AID 357).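 Also: ME-180 reporter cells stimulated with EGF at its EC50 level; % is scaled to controls: 0 for no effect and ±100 for the full control effect.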 To be noted: ME-180 AP-1-bla reporter, EGF-induced, beta-lactamase ratio, 5 h; at 17.2 µM (top of the series) unless noted. Put shortly: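 A ratiometric CCF4 readout (405 nm excitation; 460 and 530 nm emission) quantified AP-1-driven beta-lactamase in ME-180 cells after 5 h with compound and EC50 EGF; AC50 values were derived for activators and inhibitors.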

A short description of assay [2]: NFAT Signaling Pathway (AID 444).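 Also: carbachol stimulus at about its EC50 of 1 µM final; % is scaled to controls: 0 for no effect and ±100 for the full control effect.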 The following applies: Jurkat NFAT-bla M1, carbachol, beta-lactamase ratio, 5 h; at 17.2 µM (top of the series) unless noted. A digest of the protocol: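 Read-out: CCF4 FRET ratio (460 nm/530 nm) after 1 h RT dye loading, used for %activity and AC50 from titration series. Cells: Jurkat NFAT-β-lactamase/M1 line, treated with compound plus 1 uM carbachol for 5 h, 37 °C.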

Assay [3] in a line: Stat Signaling Pathway (AID 446).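 Also: ME-180 cervical cancer cells given 40 pM IL-6 alongside compound; SIE-controlled beta-lactamase reporter measured as 460/530 nm FRET emission ratio; % is scaled to controls: 0 for no effect and ±100 for the full control effect.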 Put shortly:
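Reporter line: ME-180 cervical carcinoma, SIE-beta-lactamase. Treatment: compound with 40 pM IL-6, 5 hrs, 37 C, in low-serum OPTI-MEM with 10 mM HEPES pH 7.3. Detection: 460/530 nm fluorescence.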

In assay [4] the target is Cytochrome P450 1A2 (Homo sapiens) (UniProt P05177). Kind of assay: p450-cyp1a2 (AID 410; calls by dose curve). Put shortly:
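Inhibition was calculated relative to 57 uM furafylline (full inhibition). The reaction used human CYP1A2 at 20nM with Luciferin-ME at its Km, 100uM, driven by an NADPH-regenerating system for 60 min at room temperature.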

The target in assay [5] is Glucocorticoid receptor (Homo sapiens) (UniProt P04150). In words: GR-GFP Redistribution (AID 450;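 active = compounds whose dose series gives a full or clear partial fitted curve of increased nuclear translocation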; also: potency is read from the fitted curve at half-maximal effect). To be noted: U2OS GR-GFP nuclear translocation, laser cytometry, 2 h.
Assay [6] concerns the target 3',5'-cyclic-AMP phosphodiesterase 4B (Homo sapiens) (UniProt Q07343). Kind of assay: qHTS Assay for Inhibitors of PDE-IV (AID 607; active = well fitted activation curve with a large enough effect in the main read-out, with a control signal flat, not every such curve was filed as active; also: % of control where 0% means no effect). A digest of the protocol: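 Cell-based read-out of cAMP via a modified cyclic nucleotide-gated channel and membrane potential dye (535/590 nm) in HEK293 cells expressing PDE4 endogenously. Compounds tested up to 22.9 uM final; 100 uM RO 20-1724 reference.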

Assay [7] concerns the target Cytochrome P450 2C9 (Homo sapiens) (UniProt P11712). In words: qHTS Assay for Inhibitors and Substrates of Cytochrome P450 2C9 (AID 883; active = well fitted curve in the direction sought with a large enough effect; an effect the other way counts as inactive or inconclusive; also: % is scaled to controls: 0 for no effect and ±100 for the full control effect; nearly all actives have a fitted effect of over 60% in size). Put shortly:
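Turnover of Luciferin-H (100uM, KM) by 10nM human CYP2C9 was measured over 60 min at 37C with NADPH regeneration; inhibitors and some substrates reduce luminescence. Data normalized to sulphaphenazole 57uM.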

Assay [8] has as its target Cytochrome P450 2D6 (Homo sapiens) (UniProt P10635). Kind of assay: qHTS Assay for Inhibitors and Substrates of Cytochrome P450 2D6 (AID 891; active = well fitted curve in the direction sought with a large enough effect; an effect the other way counts as inactive or inconclusive;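 also: luciferin methyl ether substrate demethylated by CYP2D6 with NADPH regeneration; % is scaled to controls: 0 for no effect and ±100 for the full control effect; nearly all actives have a fitted effect of over 60% in size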). Put shortly:
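Human CYP2D6 (5 nM) with 30 uM Luciferin-ME EGE (at Km) in 100 mM KPO4, compound preincubated 10 min, then NADPH regeneration system for 60 min at room temperature. Luciferin read by luminescence; normalized to 1.43 uM quinidine.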

Assay [9] deals with Cytochrome P450 2C19 (Homo sapiens) (UniProt P33261). Kind of assay: qHTS Assay for Inhibitors and Substrates of Cytochrome P450 2C19 (AID 899; active = well fitted curve in the direction sought with a large enough effect; an effect the other way counts as inactive or inconclusive; also: % is scaled to controls: 0 for no effect and ±100 for the full control effect; nearly all actives have a fitted effect of over 60% in size). A digest of the protocol: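 Reactions contain 5nM enzyme, 10uM Luciferin-H EGE (KM) and 50mM KPO4; compound preincubates 10 min at 37C, NADPH regeneration starts turnover for 60 min. Luminescence after detection reagent gives activity.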

The target of assay [10] is Mitogen-activated protein kinase 10 (Mus musculus) (UniProt Q61831). Kind of assay: JNK3 AlphaScreen Assay (AID 530).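 Also: kinase came from lysate of stimulated human HepG2 cells; signal reports phosphorylation of biotinylated GST-cJun 1-79 at Ser73 with 10 µM ATP; % is scaled to controls: 0 for no effect and ±100 for the full control effect.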 A digest of the protocol:
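Room-temperature AlphaScreen kinase assay; pre-activated HepG2 lysate as JNK3 source, biotin-GST-cJun(1-79) substrate, 10 uM ATP, compound 15 min preincubation.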
(In general: Alpha assays give light when donor and acceptor beads are brought close together.)

The target of assay [11] is Guanine nucleotide-binding protein G(i) subunit alpha-1 (Homo sapiens) (UniProt P63096). In words: qHTS Assay for Inhibitors of RGS12 GoLoco Motif Activity (Green Fluorophore) (AID 879; active = well fitted curve in the direction sought with a large enough effect; an effect the other way counts as inactive or inconclusive;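 also: 0% = labeled peptide with Gαi1 and full inhibition = labeled peptide alone without protein; negative values mean loss of peptide binding seen as reduced polarization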). A digest of the protocol: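 Fluorescence polarization assay: 50 nM Gαi1 with 10 nM FITC-labeled RGS12 GoLoco peptide in 10 mM Tris pH 7.5, 150 mM NaCl, 0.1 mM GDP, 0.05% NP40, 10 min at room temperature with compound.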

A short description of assay [12]: qHTS Assay for Identification of Small Molecule Agonists for Thrombopoietin (TPO) Signaling Pathway (AID 917; active = well fitted curve in the direction sought with a large enough effect; an effect the other way counts as inactive or inconclusive; also: % is scaled to controls: 0 for no effect and ±100 for the full control effect). A digest of the protocol: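 Activators of TPO signaling were sought in murine Ba/F3 cells transfected with the human receptor, using a luciferase gene driven by the Glycoprotein IIb promoter; 24-hr compound exposure at 37 C alongside 26 pM TPO, in IL-3-free medium.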
On the technique in general: qHTS replaces the single test concentration by a dilution series.

The target of assay [13] is Muscarinic acetylcholine receptor M1 (Rattus norvegicus) (UniProt P08482). In words: qHTS Assay for Antagonists of Acetylcholine Muscarinic M1 Receptor: Measurement of IP-One Response (AID 944; active = well fitted curve in the direction sought with a large enough effect; an effect the other way counts as inactive or inconclusive; also: nearly all actives have a fitted effect of over 75% in size; also: potency is read from the fitted curve at half-maximal effect). Put shortly: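 Steps: plate transfected CHO-M1 cells overnight; add test compound, 10 min; add carbachol (200 nM, EC80) in stimulation buffer with LiCl; incubate 30 min; add labelled IP1 tracer and anti-IP1 antibody in lysis buffer; read HTRF after 10 min.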

For assay [14], the target named is Pyruvate kinase (Leishmania mexicana) (UniProt Q27686). Kind of assay: qHTS Validation Assay for Inhibitors of Leishmania Mexicana Pyruvate Kinase (AID 945; active = well fitted curve in the direction sought with a large enough effect; an effect the other way counts as inactive or inconclusive;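 also: 0% = DMSO only neutral control wells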). Put shortly:
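Substrate mix (0.5 mM PEP, 0.1 mM ADP, 7 mM MgCl2, 50 mM KCl, pH 7.2 imidazole) received compound by pin tool, then 0.2 nM LmPYK E451W. After 1 h at room temperature, PKLight was added and luminescence measured.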

Assay [15] addresses Pyruvate kinase PKM (Homo sapiens) (UniProt P14618). Kind of assay: qHTS Assay for Activators of Human Muscle Pyruvate Kinase (AID 954; active = well fitted curve in the direction sought with a large enough effect, not every such curve was filed as active;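 also: 0% = uninhibited enzyme and -100% = no enzyme or full thiadiazolimine inhibition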). Put shortly:
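Human PKM2 activity is measured as ATP generation, detected by luciferase-coupled luminescence. The enzyme (0.1 nM) acts on 0.5 mM PEP and 0.1 mM ADP for 1 h at ambient temperature; data are normalized to uninhibited and full-inhibition wells.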

The target of assay [16] is Alpha-galactosidase A (Homo sapiens) (UniProt P06280). In words: Counterscreen for Glucocerebrosidase Inhibitors: qHTS Assay for Human alpha-Galactosidase at pH 4.5 (AID 992; active = well fitted curve in the direction sought with a large enough effect; an effect the other way counts as inactive or inconclusive; also: 0% is about no effect). A digest of the protocol: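 Quantitative HTS: compounds tested from 0.7 nM up to 77 uM against 2 nM enzyme with 80 uM 4-MU alpha-D-galactopyranoside. The 20 min room-temperature reaction is stopped with 1M NaOH/1M glycine, pH 10.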

The target in assay [17] is alpha-glucosidase (Oryza sativa, rice) (UniProt Q653V4). Kind of assay: Counterscreen for Glucocerebrosidase Inhibitors: qHTS Assay for Rice alpha-Glucosidase at pH 5.0 (AID 997; active = well fitted curve in the direction sought with a large enough effect; an effect the other way counts as inactive or inconclusive;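 also: 0% = full activity with enzyme and -100% = basal without enzyme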). Put shortly: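 Rice alpha-glucosidase (4 nM final) with 400 uM 4-methylumbelliferyl-alpha-D-glucopyranoside in citrate buffer pH 5.0, 20 min at room temperature, stopped at pH 10; fluorescence 365/440 nm, compounds 0.7 nM–77 uM, AC50 from Hill fits.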
A general note: A counterscreen serves to expose hits that act by an unwanted route or on another target.

The target in assay [18] is Alpha-galactosidase (Coffea arabica) (UniProt Q42656). In words: Counterscreen for Glucocerebrosidase Inhibitors: qHTS Assay for Coffee Bean alpha-Galactosidase at pH 5.9 (AID 998; active = well fitted curve in the direction sought with a large enough effect; an effect the other way counts as inactive or inconclusive;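 also: plate controls were uninhibited enzyme for no effect and no-enzyme basal signal for full effect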). A digest of the protocol: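 Compounds were titrated from 0.7 nM to 77 uM against green coffee bean alpha-galactosidase (2 nM) using 80 uM fluorogenic 4-methylumbelliferyl substrate. After 20 min at room temperature, reactions were stopped at pH 10 and read by fluorescence.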

Assay [19] deals with Glucocorticoid receptor (Homo sapiens) (UniProt P04150). In words: GR-EFC Redistribution (AID 451; calls by dose curve; also: potency is read from the fitted curve at half-maximal effect). The following applies: CHO-K1 GR-EFC translocation, beta-gal luminescence, 2 h. Put shortly:
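Translocation of GR-ED fusion to nuclear EA restores b-gal, read by luminescence after 1 h room-temperature detection. Engineered CHO-K1 biosensor cells, 1,000/well, exposed 2 h at 37 C to titrations up to 46 uM final.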

Assay [20] is described as follows: qHTS Assay for Identification of Small Molecule Antagonists for NFkB Signaling Pathway (AID 895; active = well fitted inhibition curve with a large enough effect in the signal ratio, with a control signal flat, not every such curve was filed as active; the % refers to the signal ratio; also: potency is read from the fitted curve at half-maximal effect). Put shortly: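 Beta-lactamase reporter read-out (460 and 530 nm emission ratio, 405 nm excitation, 2 hrs substrate loading RT) after 5 hr stimulation with 10 pM TNF alpha in compound-treated NFkB-bla ME-180 cells in low-serum medium.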
The nature of assay [21]: qHTS Assay for Identification of Small Molecule Antagonists for Thrombopoietin (TPO) Signaling Pathway (AID 918; active = well fitted curve in the direction sought with a large enough effect; an effect the other way counts as inactive or inconclusive; also: potency is read from the fitted curve at half-maximal effect; nearly all actives have a fitted effect of over 60% in size). To be noted: TPO-dependent cell signaling reporter, antagonist mode. Put shortly: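 First, Ba/F3 reporter cells expressing human TPO receptor were held overnight without IL-3. Next, compound and 26 pM TPO were added. After 24 hrs incubation at 37 C, luciferase luminescence under the Glycoprotein IIb promoter was recorded.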

The target of assay [22] is Muscarinic acetylcholine receptor M1 (Rattus norvegicus) (UniProt P08482). In words: qHTS Assay for Antagonists of Acetylcholine Muscarinic M1 Receptor: Kinetic Measurement of Intracellular Calcium Response (AID 943; active = well fitted curve in the direction sought with a large enough effect; an effect the other way counts as inactive or inconclusive;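 also: Fluo-4 calcium signal as peak divided by basal fluorescence over 4 min; nearly all actives have a fitted effect of over 75% in size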). Put shortly:
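Intracellular calcium flux, recorded with Fluo-4 in a kinetic plate reader, served as signal; the response to carbachol at EC80 (100 nM final) was taken as maximal over minimal fluorescence after a 10 min compound pre-incubation in rat M1-CHO cells.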

Assay [23] deals with Alpha-galactosidase (Coffea arabica) (UniProt Q42656). Kind of assay: Counterscreen for Glucocerebrosidase Inhibitors: qHTS Assay for Coffee Bean alpha-Galactosidase at pH 4.5 (AID 957; active = well fitted curve in the direction sought with a large enough effect; an effect the other way counts as inactive or inconclusive;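 also: plate controls were enzyme alone for no effect and no enzyme for full effect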). A digest of the protocol: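 AC50 values derive from Hill-equation modeling of concentration-response data, normalized to no-enzyme and full-activity controls. The pH 4.5 citrate assay used 2 nM coffee bean enzyme and 80 uM fluorogenic substrate for 20 min.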

Values without a mark were called inactive. Records with an inconclusive call do not appear. Calls of active or inactive are those of the source. Unless noted, calls follow the shape of the dose curve; as a rule, active = well fitted curve in either direction with a large enough effect (not every such curve was filed as active); inconclusive = small, poorly fitted or top-dose-only effect, or another doubt; inactive = flat fitted curve, though single readings scatter.

Chain of Glucocorticoid receptor (Homo sapiens) (P04150 whole entry, looked up, the tested form may be a part): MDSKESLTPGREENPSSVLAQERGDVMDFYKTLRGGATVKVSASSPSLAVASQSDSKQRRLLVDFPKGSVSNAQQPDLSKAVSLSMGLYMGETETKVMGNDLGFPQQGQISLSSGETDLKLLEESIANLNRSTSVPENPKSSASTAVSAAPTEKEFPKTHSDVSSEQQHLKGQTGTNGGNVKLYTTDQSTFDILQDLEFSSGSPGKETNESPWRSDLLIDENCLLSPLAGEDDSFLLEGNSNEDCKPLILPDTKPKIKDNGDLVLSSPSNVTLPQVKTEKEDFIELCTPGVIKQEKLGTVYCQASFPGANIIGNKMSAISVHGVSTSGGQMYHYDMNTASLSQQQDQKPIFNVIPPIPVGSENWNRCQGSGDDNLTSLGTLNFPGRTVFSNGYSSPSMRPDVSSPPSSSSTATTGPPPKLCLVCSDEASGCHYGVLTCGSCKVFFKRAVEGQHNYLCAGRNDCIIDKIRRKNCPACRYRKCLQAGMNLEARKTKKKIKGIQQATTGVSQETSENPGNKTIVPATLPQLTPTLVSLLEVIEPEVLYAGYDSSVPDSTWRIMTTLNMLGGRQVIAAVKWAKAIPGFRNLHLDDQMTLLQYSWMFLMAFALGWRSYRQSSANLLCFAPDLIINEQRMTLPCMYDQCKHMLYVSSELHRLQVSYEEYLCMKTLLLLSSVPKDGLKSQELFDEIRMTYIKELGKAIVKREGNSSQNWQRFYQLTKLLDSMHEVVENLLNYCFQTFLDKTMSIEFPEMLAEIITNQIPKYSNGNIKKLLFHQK
Chain of Cytochrome P450 1A2 (Homo sapiens) (P05177 whole entry, looked up): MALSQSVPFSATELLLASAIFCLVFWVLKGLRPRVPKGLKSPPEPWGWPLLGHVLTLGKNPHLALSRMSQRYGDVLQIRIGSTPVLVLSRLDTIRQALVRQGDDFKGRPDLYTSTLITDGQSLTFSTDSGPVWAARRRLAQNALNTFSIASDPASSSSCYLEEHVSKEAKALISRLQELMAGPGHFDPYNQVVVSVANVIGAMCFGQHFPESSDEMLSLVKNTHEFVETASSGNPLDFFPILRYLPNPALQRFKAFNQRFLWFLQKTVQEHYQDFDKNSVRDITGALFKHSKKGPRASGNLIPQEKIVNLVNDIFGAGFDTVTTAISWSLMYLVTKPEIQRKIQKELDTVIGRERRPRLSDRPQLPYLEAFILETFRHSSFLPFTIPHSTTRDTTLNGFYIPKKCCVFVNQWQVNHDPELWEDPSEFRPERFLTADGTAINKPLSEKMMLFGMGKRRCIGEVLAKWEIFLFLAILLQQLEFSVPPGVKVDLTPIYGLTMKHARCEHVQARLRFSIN
Chain of 3',5'-cyclic-AMP phosphodiesterase 4B (Homo sapiens) (Q07343 whole entry, looked up): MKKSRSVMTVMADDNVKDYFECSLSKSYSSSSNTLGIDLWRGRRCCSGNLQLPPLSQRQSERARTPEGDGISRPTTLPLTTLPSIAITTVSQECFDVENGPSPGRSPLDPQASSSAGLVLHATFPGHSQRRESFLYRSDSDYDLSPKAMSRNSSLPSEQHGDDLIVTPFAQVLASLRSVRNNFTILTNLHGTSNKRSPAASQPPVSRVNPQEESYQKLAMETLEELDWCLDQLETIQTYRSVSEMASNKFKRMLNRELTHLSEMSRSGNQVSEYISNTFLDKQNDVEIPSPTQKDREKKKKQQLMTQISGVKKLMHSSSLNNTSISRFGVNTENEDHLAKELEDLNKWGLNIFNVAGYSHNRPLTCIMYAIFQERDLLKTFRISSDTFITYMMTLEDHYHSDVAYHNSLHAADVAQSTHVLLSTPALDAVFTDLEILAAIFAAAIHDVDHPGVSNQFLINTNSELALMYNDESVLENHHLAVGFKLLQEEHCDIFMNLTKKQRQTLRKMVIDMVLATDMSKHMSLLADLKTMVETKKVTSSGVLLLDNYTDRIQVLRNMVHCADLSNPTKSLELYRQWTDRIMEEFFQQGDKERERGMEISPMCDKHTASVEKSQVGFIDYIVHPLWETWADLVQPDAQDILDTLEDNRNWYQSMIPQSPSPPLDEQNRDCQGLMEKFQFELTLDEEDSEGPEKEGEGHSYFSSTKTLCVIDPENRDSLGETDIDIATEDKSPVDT
Chain of Muscarinic acetylcholine receptor M1 (Rattus norvegicus) (P08482 whole entry, looked up): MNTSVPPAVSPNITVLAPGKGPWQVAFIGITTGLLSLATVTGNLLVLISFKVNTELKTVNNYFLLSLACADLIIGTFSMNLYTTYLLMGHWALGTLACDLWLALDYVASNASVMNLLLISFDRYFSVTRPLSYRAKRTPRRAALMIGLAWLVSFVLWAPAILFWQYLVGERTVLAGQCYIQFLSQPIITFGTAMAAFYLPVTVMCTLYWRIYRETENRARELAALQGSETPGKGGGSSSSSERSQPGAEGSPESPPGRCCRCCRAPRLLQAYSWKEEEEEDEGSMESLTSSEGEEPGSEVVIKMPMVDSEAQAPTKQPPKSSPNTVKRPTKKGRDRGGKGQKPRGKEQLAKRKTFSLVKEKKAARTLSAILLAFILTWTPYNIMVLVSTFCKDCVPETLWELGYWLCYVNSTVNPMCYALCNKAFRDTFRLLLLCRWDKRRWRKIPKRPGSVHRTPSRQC
Chain of Pyruvate kinase PKM (Homo sapiens) (P14618 whole entry, looked up): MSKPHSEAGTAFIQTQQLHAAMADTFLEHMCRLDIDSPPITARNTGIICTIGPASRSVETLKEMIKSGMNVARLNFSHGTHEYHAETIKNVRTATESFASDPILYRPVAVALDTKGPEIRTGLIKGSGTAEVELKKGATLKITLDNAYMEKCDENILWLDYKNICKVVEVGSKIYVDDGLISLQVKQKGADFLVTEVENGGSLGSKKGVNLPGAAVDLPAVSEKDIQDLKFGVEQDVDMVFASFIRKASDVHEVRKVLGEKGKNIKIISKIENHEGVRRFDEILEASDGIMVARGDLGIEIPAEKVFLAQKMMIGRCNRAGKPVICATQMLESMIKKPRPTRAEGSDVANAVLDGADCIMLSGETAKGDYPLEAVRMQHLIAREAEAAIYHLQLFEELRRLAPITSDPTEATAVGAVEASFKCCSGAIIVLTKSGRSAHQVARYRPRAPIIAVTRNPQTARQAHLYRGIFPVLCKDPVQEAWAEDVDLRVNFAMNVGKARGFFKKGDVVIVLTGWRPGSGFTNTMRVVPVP
Chain of Cytochrome P450 2C19 (Homo sapiens) (P33261 whole entry, looked up): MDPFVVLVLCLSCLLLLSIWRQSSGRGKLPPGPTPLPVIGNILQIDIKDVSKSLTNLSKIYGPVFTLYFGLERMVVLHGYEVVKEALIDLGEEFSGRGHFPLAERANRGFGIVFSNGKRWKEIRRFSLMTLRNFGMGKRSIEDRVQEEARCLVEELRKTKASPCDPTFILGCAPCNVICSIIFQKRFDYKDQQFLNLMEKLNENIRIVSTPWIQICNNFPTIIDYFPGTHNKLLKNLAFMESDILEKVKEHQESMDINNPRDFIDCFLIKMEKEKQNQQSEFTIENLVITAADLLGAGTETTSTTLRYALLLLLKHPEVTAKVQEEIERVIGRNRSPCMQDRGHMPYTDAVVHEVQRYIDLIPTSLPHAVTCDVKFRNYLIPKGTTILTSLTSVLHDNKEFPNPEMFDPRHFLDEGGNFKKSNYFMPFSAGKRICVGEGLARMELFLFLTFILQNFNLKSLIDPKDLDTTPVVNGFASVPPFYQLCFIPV
Chain of Alpha-galactosidase A (Homo sapiens) (P06280 whole entry, looked up): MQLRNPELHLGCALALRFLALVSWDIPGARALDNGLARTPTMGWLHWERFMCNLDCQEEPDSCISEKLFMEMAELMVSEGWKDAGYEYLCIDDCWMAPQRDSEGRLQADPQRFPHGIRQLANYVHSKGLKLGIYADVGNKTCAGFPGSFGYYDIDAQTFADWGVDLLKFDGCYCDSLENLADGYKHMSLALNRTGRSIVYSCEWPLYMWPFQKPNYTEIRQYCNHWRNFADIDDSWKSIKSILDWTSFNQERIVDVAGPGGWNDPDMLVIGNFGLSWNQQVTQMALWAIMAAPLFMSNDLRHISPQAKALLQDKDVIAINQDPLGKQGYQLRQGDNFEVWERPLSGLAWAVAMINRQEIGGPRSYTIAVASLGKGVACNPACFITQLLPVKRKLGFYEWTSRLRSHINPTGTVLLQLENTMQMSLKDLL
Chain of Pyruvate kinase (Leishmania mexicana) (Q27686 2-499 E452W): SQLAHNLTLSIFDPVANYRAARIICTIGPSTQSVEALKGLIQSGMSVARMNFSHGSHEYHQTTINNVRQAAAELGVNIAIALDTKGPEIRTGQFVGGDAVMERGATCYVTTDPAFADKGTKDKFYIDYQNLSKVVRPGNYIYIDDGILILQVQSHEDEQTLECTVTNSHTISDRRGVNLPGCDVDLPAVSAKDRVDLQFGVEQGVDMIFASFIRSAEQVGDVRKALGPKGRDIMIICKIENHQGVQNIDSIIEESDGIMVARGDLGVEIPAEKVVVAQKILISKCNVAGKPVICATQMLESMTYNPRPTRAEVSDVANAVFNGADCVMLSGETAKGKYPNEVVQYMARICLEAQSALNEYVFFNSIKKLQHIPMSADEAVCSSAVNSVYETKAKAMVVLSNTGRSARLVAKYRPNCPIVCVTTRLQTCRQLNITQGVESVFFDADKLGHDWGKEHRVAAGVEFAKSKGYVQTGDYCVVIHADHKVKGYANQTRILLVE
Chain of Alpha-galactosidase (Coffea arabica) (Q42656 whole entry, looked up): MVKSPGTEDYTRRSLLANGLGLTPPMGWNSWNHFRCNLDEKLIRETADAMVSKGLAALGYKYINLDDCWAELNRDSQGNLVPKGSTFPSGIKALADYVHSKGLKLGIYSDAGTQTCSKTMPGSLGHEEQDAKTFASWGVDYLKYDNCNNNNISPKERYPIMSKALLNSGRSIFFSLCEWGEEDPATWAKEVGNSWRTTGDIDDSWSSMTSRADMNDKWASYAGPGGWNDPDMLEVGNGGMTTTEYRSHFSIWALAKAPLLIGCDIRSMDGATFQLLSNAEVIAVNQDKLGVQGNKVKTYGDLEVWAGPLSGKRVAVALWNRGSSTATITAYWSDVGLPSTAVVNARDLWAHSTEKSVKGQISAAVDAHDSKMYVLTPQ

As for `CC(C)Cc1[nH]c(=O)c(C#N)c2c1CCC2`, the activity change, negative = inhibition is 8.3% in [1] and 18.5% in assay [2]. Further, the outcome in [3] was inactive.

For `Cn1c(O)c(C=NCCCNC2CCCCC2)c(=O)n(C)c1=O`, the activity change, negative = inhibition in assay [1] is 3.35%; in assay [2] it was -13.3%. In assay [3], the result was inactive.

Consider `N[C@]1(C(=O)O)CC[C@@H](C(=O)O)C1`, for which the activity change, negative = inhibition is -3.05% [at 38 µM] in assay [1] and 7.68% [at 38 µM] in [2]. The Potency result in [4], in assay [7], in assay [8] and in assay [9] was “inactive” in each case. The compound was classed as inactive in assay [3] and in [6]. For the same compound, in assay [5], the Potency is over 46 µM.

In the case of `CCCN1CCC[C@H](c2cccc(C#N)c2)C1`, the activity change, negative = inhibition in assay [1] was 7.99% [at 38 µM]. The Potency result in [4], in assay [11] and in assay [14] was “inactive” throughout. Also, the compound was called inactive in assay [3], in [10], in [6], in assay [12], in assay [15] and in assay [16]. For the same compound, the compound was classed as inactive in [17] and in [18]. Also, the Potency in assay [5] is over 46 µM; in assay [13], 11.2 µM (active).

In the case of `O=C1c2ccccc2C(=O)N1Cc1nc2ccccc2c(=O)n1-c1cccnc1`, the activity change, negative = inhibition in [1] was 24%; in [2], -3.03%. Also, the call in [3] was inactive.

For the compound `C[C@]1(C(=O)O)[C@@H]2CC[C@@H](O2)[C@@]1(C)C(=O)O`, in assay [1], the activity change, negative = inhibition was -103% [at 38 µM] (active). Moreover, the Potency result in [4], in [11], in assay [9], in [22], in assay [13] and in [14] was “inactive” throughout. Moreover, the Potency in [5] was over 46 µM; in [19] it was over 46 µM; in assay [20], 6.31 µM (active); in assay [21] it was 5.01 µM (active). The compound was called inactive in [10], in [6], in [15], in [23], in [16] and in [17].

As for `COc1cccc(CN2CCN(C(=O)COc3ccc4ccccc4c3)CC2)c1`, the activity change, negative = inhibition in assay [1] is 2%; in assay [2] it was 13.9%. In assay [3], the outcome was inactive.

For the compound `CN(C)CCOC(=O)c1cn(Cc2ccccc2)c2ccccc12`, the results for the activity change, negative = inhibition in [1] and in assay [2] were 16% and -13.6%, respectively. The outcome in assay [3] was inactive.
